Here are results for 4 compounds from PubChem BioAssay (NCATS).

Where “and” joins values, the source holds several entries; their conditions need not be identical. Equal values may be shown once. Results filed as inconclusive are left out. Calls of active or inactive are those of the source. Unless noted, calls come from the whole dose curve; as a rule, active = well fitted curve in either direction with a large enough effect (not every such curve was filed as active); inconclusive = small, poorly fitted or top-dose-only effect, or another doubt; inactive = flat fitted curve, though single readings scatter.

The nature of experiment [1]: AP1 Signaling Pathway (AID 357). Note: % is set by controls: 0 for no effect and ±100 for the full control effect. The following applies: ME-180 AP-1-bla reporter, EGF-induced, beta-lactamase ratio, 5 h. In short, it runs like this:
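ME-180 cells with beta-lactamase reporter under AP-1 response element, stimulated with EC50 EGF; compounds tested in titration series, 5 h at 37 °C. CCF4 substrate added 2.5 h at room temperature; 460/530 nm emission ratio gave %activity and AC50.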

The target of experiment [2] is Cytochrome P450 1A2 (Homo sapiens) (UniProt P05177). Briefly: p450-cyp1a2 (AID 410; calls by dose curve; note: potency is the fitted concentration of half-maximal effect;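 for activity change, negative = inhibition: -100% = full effect of reference inhibitor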). The following applies: recombinant CYP1A2, luciferin-ME demethylation, luminescence; series mostly up to 57 µM. A digest of the protocol:
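20nM CYP1A2 with 100uM Luciferin-ME (at Km) in 100mM KPO4; compound preincubated 10 min, NADPH regeneration added, 60 min at room temperature. Luciferin quantified by luminescence after detection reagent; normalized to 57 uM furafylline.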

A short description of experiment [3]: NFAT Signaling Pathway (AID 444).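 Note: carbachol stimulus at about its EC50 of 1 µM final; % is set by controls: 0 for no effect and ±100 for the full control effect.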 As to conditions: Jurkat NFAT-bla M1, carbachol, beta-lactamase ratio, 5 h. A digest of the protocol: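 Jurkat cells carrying an NFAT-driven β-lactamase reporter and co-transfected muscarinic M1 receptor were treated with compound plus carbachol (1 uM final, an EC50 level) for 5 h at 37 °C. CCF4 loading followed for 1 h at RT; 460/530 nm ratio gave %activity.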

Experiment [4] is described as follows: Stat Signaling Pathway (AID 446).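 Note: ME-180 cervical cancer cells given 40 pM IL-6 alongside compound; SIE-controlled beta-lactamase reporter measured as 460/530 nm FRET emission ratio; % is set by controls: 0 for no effect and ±100 for the full control effect.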 As to conditions: ME-180 (cervical carcinoma) SIE beta-lactamase reporter, IL-6 stimulated, 5 h. In short, it runs like this: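 IL-6/STAT signaling read in ME-180 cells via an SIE beta-lactamase reporter. Stimulus was 40 pM IL-6 (its AC50) for 5 hrs, so both activation and inhibition register.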
Experiment [5] concerns the target Mitogen-activated protein kinase 10 (Mus musculus) (UniProt Q61831). Description: JNK3 AlphaScreen Assay (AID 530).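 Note: kinase came from lysate of stimulated human HepG2 cells; signal reports phosphorylation of biotinylated GST-cJun 1-79 at Ser73 with 10 µM ATP; % is set by controls: 0 for no effect and ±100 for the full control effect.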 As to conditions: JNK3 lysate, c-Jun phosphorylation; series mostly up to 57.1 µM. In short, it runs like this:
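Inhibitors reduce antibody binding to phosphorylated biotin-cJun, lowering AlphaScreen luminescence. Lysates from HepG2 cells pre-activated by IL-1beta plus TNF-alpha supplied JNK3; compounds were titrated.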

Experiment [6] deals with 3',5'-cyclic-AMP phosphodiesterase 4B (Homo sapiens) (UniProt Q07343). Briefly: qHTS Assay for Inhibitors of PDE-IV (AID 607; active = well fitted activation curve with a large enough effect in the main read-out, with a control signal flat, not every such curve was filed as active; note: % of control where 0% means no effect). The following applies: HEK293 ACTOne CNG channel cells, membrane potential fluorescence; series mostly up to 22.9 µM. In short, it runs like this: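 Live HEK293 cells with a modified cyclic nucleotide-gated (CNG) channel report intracellular cAMP via membrane-potential dye fluorescence (ex 535/em 590 nm). Endogenous PDE-IV was targeted. Compounds were tested at up to 22.9 uM final; RO 20-1724 100 uM served as control.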
3',5'-cyclic-AMP phosphodiesterase 4B (Homo sapiens), sequence (Q07343 whole entry, looked up): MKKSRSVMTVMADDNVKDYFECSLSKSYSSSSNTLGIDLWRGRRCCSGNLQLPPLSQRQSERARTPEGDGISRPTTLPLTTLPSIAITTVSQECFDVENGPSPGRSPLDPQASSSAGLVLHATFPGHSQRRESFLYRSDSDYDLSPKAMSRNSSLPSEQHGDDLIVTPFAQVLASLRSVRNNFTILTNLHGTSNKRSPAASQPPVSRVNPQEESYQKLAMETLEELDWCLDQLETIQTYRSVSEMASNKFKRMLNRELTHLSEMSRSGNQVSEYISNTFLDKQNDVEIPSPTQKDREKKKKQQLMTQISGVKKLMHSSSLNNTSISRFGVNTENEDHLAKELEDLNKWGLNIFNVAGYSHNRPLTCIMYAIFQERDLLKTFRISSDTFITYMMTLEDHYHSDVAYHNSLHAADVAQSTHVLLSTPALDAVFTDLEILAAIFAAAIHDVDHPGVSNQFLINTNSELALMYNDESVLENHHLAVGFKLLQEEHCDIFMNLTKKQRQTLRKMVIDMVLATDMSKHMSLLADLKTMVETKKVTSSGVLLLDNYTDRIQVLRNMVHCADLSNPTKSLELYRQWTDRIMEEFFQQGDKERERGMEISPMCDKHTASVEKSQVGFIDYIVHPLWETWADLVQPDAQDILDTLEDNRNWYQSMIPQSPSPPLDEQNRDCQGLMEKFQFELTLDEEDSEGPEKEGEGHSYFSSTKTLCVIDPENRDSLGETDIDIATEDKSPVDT

Experiment [7] deals with Cytochrome P450 3A4 (Homo sapiens) (UniProt P08684). Briefly: qHTS Assay for Inhibitors and Substrates of Cytochrome P450 3A4 (AID 884; active = well fitted curve in the direction sought with a large enough effect; an effect the other way counts as inactive or inconclusive; note: % is set by controls: 0 for no effect and ±100 for the full control effect; nearly all actives have a fitted effect of over 50% in size). The following applies: recombinant CYP3A4, Luciferin-PPXE luminescence; series mostly up to 57.1 µM. In short, it runs like this:
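20 nM human CYP3A4 with 25 uM Luciferin-PPXE (at KM) in 200 mM KPO4, preincubated 10 min with compound; NADPH regeneration started a 60 min RT reaction. Luciferin detected by luminescence, normalized to 57 uM ketoconazole as full inhibition.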

For experiment [8], the target named is Cytochrome P450 2D6 (Homo sapiens) (UniProt P10635). Briefly: qHTS Assay for Inhibitors and Substrates of Cytochrome P450 2D6 (AID 891; active = well fitted curve in the direction sought with a large enough effect; an effect the other way counts as inactive or inconclusive; note: nearly all actives have a fitted effect of over 60% in size; note: potency is the fitted concentration of half-maximal effect). As to conditions: recombinant CYP2D6, luciferin-ME EGE luminescence; series mostly up to 57.1 µM. In short, it runs like this: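 Human CYP2D6 (5 nM) with 30 uM Luciferin-ME EGE (at Km) in 100 mM KPO4, compound preincubated 10 min, then NADPH regeneration system for 60 min at room temperature. Luciferin read by luminescence; normalized to 1.43 uM quinidine.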
Cytochrome P450 2D6 (Homo sapiens), sequence (P10635 whole entry, looked up): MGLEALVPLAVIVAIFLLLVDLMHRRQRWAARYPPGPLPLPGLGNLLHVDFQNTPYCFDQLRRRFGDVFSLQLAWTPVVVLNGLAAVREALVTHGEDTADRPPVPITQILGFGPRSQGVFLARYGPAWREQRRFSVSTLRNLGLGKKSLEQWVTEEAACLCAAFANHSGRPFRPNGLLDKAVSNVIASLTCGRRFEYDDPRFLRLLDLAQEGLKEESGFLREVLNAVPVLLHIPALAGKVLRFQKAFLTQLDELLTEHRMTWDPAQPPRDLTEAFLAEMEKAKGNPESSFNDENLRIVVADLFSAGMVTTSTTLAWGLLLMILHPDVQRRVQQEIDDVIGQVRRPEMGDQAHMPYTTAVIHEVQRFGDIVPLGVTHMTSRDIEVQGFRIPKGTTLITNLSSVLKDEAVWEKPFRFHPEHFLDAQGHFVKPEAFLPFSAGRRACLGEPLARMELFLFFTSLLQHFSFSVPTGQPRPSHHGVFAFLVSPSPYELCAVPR

A short description of experiment [9]: qHTS Assay for Lipid Storage Modulators (AID 1519; calls by dose curve). The following applies: Drosophila S3 cells, BODIPY lipid droplet/cell ratio, laser cytometry, cells loaded with oleic acid; for activity change, negative = inhibition: at 25.7 µM (top of the series). In short, it runs like this: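 Cells seeded at 5,000 per well were treated with compounds over a concentration series and loaded with oleic acid (400 uM, as added). Lipid droplet fluorescence (488 nm excitation, 500-530 nm channel) was read by laser-scanning cytometry and normalized to 20 uM Triacsin C.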
A general note: qHTS replaces the single test concentration by a dilution series.

The target in experiment [10] is Glucocorticoid receptor (Homo sapiens) (UniProt P04150). Briefly: GR-GFP Redistribution (AID 450;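 active = compounds whose dose series gives a full or clear partial fitted curve of increased nuclear translocation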; note: potency is the fitted concentration of half-maximal effect). As to conditions: U2OS GR-GFP nuclear translocation, laser cytometry, 2 h.
Glucocorticoid receptor (Homo sapiens), sequence (P04150 whole entry, looked up, the tested form may be a part): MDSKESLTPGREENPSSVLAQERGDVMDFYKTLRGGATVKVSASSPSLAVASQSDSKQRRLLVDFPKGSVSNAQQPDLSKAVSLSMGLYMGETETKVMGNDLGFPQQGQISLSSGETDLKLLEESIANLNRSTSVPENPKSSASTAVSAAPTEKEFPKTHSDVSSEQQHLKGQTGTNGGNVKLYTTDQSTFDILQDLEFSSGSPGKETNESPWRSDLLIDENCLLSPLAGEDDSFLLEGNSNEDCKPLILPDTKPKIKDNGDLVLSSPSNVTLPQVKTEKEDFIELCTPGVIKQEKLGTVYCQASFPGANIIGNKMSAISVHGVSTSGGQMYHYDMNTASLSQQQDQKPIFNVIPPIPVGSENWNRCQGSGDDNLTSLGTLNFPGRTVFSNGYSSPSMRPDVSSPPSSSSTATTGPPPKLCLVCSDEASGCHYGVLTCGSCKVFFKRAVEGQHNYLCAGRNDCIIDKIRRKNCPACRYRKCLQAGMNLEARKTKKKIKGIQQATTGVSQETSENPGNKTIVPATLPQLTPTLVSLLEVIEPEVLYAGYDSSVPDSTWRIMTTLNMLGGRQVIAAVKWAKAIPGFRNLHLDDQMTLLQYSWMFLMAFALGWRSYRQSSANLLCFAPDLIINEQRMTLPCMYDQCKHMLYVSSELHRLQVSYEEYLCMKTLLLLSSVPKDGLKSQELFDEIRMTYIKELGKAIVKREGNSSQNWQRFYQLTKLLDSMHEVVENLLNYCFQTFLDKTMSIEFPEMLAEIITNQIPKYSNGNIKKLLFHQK
For experiment [11] the target is unchanged. Description: GR-EFC Redistribution (AID 451; calls by dose curve; note: potency is the fitted concentration of half-maximal effect). The following applies: CHO-K1 GR-EFC translocation, beta-gal luminescence, 2 h. A digest of the protocol: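 CHO-K1 cells stably expressing nuclear-localized β-gal enzyme acceptor and GR fused C-terminally to the enzyme donor fragment; ligand-driven nuclear translocation restores β-gal by complementation. Compounds titrated up to 46 uM final, 2 h at 37 °C; luminescence read.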

In experiment [12] the target is Guanine nucleotide-binding protein G(i) subunit alpha-1 (Homo sapiens) (UniProt P63096). Description: qHTS Assay for Inhibitors of RGS12 GoLoco Motif Activity (Green Fluorophore) (AID 879; active = well fitted curve in the direction sought with a large enough effect; an effect the other way counts as inactive or inconclusive;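 note: 0% = labeled peptide with Gαi1 and full inhibition = labeled peptide alone without protein; negative values mean loss of peptide binding seen as reduced polarization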). As to conditions: Galphai1/FITC-RGS12 GoLoco peptide, fluorescence polarization; series mostly up to 57.1 µM. In short, it runs like this: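 Fluorescence polarization assay: 50 nM Gαi1 with 10 nM FITC-labeled RGS12 GoLoco peptide in 10 mM Tris pH 7.5, 150 mM NaCl, 0.1 mM GDP, 0.05% NP40, 10 min at room temperature with compound.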
Guanine nucleotide-binding protein G(i) subunit alpha-1 (Homo sapiens), sequence (P63096 whole entry, looked up): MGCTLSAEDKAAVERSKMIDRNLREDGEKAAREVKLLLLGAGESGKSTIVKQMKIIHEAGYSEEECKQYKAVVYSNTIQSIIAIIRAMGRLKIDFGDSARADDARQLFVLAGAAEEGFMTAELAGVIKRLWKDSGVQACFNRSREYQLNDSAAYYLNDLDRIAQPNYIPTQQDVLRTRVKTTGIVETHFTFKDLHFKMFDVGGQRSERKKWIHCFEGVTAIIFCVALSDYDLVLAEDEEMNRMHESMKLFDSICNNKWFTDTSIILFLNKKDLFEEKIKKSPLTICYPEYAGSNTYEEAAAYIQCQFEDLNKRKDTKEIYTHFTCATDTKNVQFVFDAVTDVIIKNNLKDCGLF

Experiment [13] deals with Ubiquitin carboxyl-terminal hydrolase 1 (Homo sapiens) (UniProt O94782). Description: Inhibitors of USP1/UAF1: Pilot qHTS (AID 504865; active = well fitted curve in the direction sought with a large enough effect; an effect the other way counts as inactive or inconclusive;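 note: rhodamine fluorescence freed from ubiquitin-rhodamine substrate followed over time; top concentration of the series differs between compounds; % is set by controls: 0 for no effect and ±100 for the full control effect; nearly all actives have a fitted effect of over 35% in size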). The following applies: purified USP1/UAF1, Ub-rhodamine cleavage fluorescence; series mostly up to 54.9 µM. A digest of the protocol:
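In 50mM HEPES pH 7.8 containing 0.5mM EDTA, 1mM TCEP, 0.1 mg/ml BSA and 0.01% Tween-20, 1nM USP1/UAF1 is exposed to compound for 15 min, then Ub-Rho (150nM final) is added and fluorescence is read over time.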

Experiment [14] is described as follows: qHTS profiling for inhibitors of Plasmodium falciparum proliferation (AID 504749; active = well fitted curve in the direction sought with a large enough effect; an effect the other way counts as inactive or inconclusive; note: potency is the fitted concentration of half-maximal effect; nearly all actives have a fitted effect of over 60% in size). The following applies: P. falciparum in erythrocytes, SYBR Green DNA, 72 h. In short, it runs like this:
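Parasite proliferation within erythrocytes, 72 h exposure. Endpoint: SYBR Green I fluorescence after overnight lysis at room temperature. Controls: 0.29 uM artemisinin, DMSO.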

[15] abbreviates: measured here: cell count channel max response.
Setting [16] is: measured here: lipid channel max response.

Cytochrome P450 1A2 (Homo sapiens), sequence (P05177 whole entry, looked up): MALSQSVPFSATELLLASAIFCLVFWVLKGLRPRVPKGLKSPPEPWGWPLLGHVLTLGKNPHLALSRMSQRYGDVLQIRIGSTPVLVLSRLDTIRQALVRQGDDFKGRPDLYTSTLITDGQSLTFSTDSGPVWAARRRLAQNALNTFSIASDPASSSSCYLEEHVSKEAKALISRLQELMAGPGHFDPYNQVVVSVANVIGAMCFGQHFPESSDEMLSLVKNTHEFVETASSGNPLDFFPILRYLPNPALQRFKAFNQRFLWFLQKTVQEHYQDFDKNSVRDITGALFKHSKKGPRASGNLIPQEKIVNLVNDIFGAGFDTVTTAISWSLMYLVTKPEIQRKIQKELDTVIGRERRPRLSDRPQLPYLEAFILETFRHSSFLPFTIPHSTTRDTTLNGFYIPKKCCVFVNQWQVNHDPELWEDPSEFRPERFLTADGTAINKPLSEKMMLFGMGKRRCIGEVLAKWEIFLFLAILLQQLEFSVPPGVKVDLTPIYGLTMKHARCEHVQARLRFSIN
Ubiquitin carboxyl-terminal hydrolase 1 (Homo sapiens), sequence (O94782 whole entry, looked up): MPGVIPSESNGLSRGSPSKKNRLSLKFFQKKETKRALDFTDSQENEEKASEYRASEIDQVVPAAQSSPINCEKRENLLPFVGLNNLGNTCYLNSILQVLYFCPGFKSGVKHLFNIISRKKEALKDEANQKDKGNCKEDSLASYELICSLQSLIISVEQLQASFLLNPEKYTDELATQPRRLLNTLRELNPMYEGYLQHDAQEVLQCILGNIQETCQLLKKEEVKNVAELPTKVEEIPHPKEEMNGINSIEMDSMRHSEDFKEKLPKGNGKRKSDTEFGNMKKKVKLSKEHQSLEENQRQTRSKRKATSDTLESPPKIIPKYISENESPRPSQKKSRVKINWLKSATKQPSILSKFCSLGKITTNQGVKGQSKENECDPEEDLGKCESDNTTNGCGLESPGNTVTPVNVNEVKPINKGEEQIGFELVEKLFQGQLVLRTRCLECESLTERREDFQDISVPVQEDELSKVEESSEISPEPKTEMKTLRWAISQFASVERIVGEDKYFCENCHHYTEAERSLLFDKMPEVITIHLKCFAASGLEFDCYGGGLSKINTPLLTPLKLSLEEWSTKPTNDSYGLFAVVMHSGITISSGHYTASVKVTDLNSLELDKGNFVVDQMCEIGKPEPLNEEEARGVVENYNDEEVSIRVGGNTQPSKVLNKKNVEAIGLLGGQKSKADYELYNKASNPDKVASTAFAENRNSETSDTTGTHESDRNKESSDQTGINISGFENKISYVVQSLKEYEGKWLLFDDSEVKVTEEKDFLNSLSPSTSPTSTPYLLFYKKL
Cytochrome P450 3A4 (Homo sapiens), sequence (P08684 whole entry, looked up): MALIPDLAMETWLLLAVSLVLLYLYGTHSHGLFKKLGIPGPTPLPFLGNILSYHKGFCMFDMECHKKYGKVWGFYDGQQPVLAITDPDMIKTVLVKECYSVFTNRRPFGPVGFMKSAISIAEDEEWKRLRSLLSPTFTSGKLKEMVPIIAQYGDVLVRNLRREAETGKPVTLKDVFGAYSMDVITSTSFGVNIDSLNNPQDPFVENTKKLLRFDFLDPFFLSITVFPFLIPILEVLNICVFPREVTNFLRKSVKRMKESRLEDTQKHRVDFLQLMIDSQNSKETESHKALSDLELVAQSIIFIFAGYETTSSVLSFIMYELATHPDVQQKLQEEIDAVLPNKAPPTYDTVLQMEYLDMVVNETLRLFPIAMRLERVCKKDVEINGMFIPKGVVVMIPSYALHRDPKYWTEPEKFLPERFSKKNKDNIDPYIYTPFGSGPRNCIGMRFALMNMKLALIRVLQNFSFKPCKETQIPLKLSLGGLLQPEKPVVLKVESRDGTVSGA

Consider `CC(=O)[C@@H]1CC[C@@H]2[C@@H]3CCC4=CC(=O)CC[C@@]4(C)[C@H]3CC[C@]21C`, for which the activity change, negative = inhibition in experiment [1] (at 17.2 µM (top of the series)) was 2.95% (inactive); in experiment [1] (at 38 µM (top of the series)), 10.7% (inactive); in experiment [3] (at 17.2 µM (top of the series)) it was -20.4% (inactive); in experiment [3] (at 38 µM (top of the series)), -21.5% (inactive); in experiment [9], -4.74% (inactive). For the same compound, the Potency entry in experiment [2], in experiment [5], in experiment [6], in [7] and in experiment [8] was “inactive” each time. Also, the activity, negative = inhibition in experiment [4] (at 17.2 µM (top of the series)) was -0.332% (inactive); in experiment [4] (at 38 µM (top of the series)), 9.04% (inactive). For the same compound, the max response in experiment [9] (setting [15]) is -9.33%; in experiment [9] (setting [16]), -17.9%.
As to `C[C@@H](CCc1ccccc1)NC[C@H](O)c1ccc(O)c(C(N)=O)c1`, the activity change, negative = inhibition was 10.2% (inactive) in experiment [1] (at 17.2 µM (top of the series)); 8.69% (inactive) in experiment [1] (at 38 µM (top of the series)); -19.2% (inactive) in experiment [3] (at 17.2 µM (top of the series)); -1.34% (inactive) in [3] (at 38 µM (top of the series)); -1.75% (inactive) in experiment [9]. Besides, the Potency entry in [2], in [5], in experiment [6], in experiment [12] and in [13] was “inactive” throughout. Moreover, the activity, negative = inhibition in experiment [4] (at 17.2 µM (top of the series)) was -0.55% (inactive); in [4] (at 38 µM (top of the series)) it was 4.03% (inactive). Besides, the Potency in experiment [10] is > 46 µM (inactive) and > 20.6 µM (inactive); in [11] it was > 46 µM (inactive) and > 20.6 µM (inactive); in experiment [8], 3.98 µM (active) and 2 µM (active); in experiment [14] (parasite line B), 10 µM (active). Besides, the max response was -10.3% in experiment [9] (setting [15]) and -13.3% in experiment [9] (setting [16]).
On to `NC(=O)c1cc[n+](CC2=C(C(=O)O)N3C(=O)[C@@H](NC(=O)[C@H](c4ccccc4)S(=O)(=O)[O-])[C@@H]3SC2)cc1`, for which the activity change, negative = inhibition was 2.93% (inactive) in experiment [1] (at 17.2 µM (top of the series)); -7.21% (inactive) in experiment [1] (at 38 µM (top of the series)); 5.18% (inactive) in experiment [3] (at 17.2 µM (top of the series)); 3.09% (inactive) in experiment [3] (at 38 µM (top of the series)); -1.52% (inactive) in experiment [9]. In addition, the Potency result in experiment [2], in experiment [5], in experiment [6], in experiment [12] and in [13] was “inactive” throughout. For the same compound, the activity, negative = inhibition in experiment [4] (at 17.2 µM (top of the series)) is 0.394% (inactive); in experiment [4] (at 38 µM (top of the series)) it was 0.148% (inactive). The max response was -10.2% in experiment [9] (setting [15]) and -11.3% in [9] (setting [16]). The Potency in experiment [14] (parasite line A) and in experiment [14] (parasite line B) was 3.55 µM (active) each time.
As to `C[C@@]12CC[C@@H]3c4ccc(O)cc4CC[C@H]3[C@H]1CC[C@H]2O`, the activity change, negative = inhibition in experiment [1] (at 17.2 µM (top of the series)) is -5.6% (inactive); in experiment [1] (at 38 µM (top of the series)), -13.9% (inactive); in [3] (at 17.2 µM (top of the series)) it was -19.1% (inactive); in [3] (at 38 µM (top of the series)) it was -4.36% (inactive); in [9] it was -0.875% (inactive). For the same compound, the Potency was 10 µM (active) and 5.01 µM (active) in experiment [2]; > 46 µM (inactive) and > 20.6 µM (inactive) in experiment [10]; > 46 µM (inactive) and > 20.6 µM (inactive) in experiment [11]. Also, the activity, negative = inhibition was -28.8% (inactive) in [4] (at 17.2 µM (top of the series)) and -19.1% (inactive) in experiment [4] (at 38 µM (top of the series)). The Potency result in [5], in experiment [6], in experiment [8] and in [13] was “inactive” in each case. Moreover, the max response is -11.7% in experiment [9] (setting [15]) and -11.1% in experiment [9] (setting [16]).
